Hits are enriched below; roughly 4.6% of the tested compounds scored in any of these assays.
HIF-2a inh = inhibitors of HIF-2a. AID 624352. 786-0 RCC cells HIF-2a reporter, luciferase luminescence, overnight. 360,000 compounds, 0.72% hits. inhibition, % at 18.8 µM;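 active = inhibition of the luminescence signal of 40% or more relative to plate controls, in a single-dose primary screen at 18.75 µM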
Peg3 prom inh-1 = reduces Peg3 promoter-driven luciferase expression in HeLa; inhibition, % at 20 µM; HeLa PEG-Prom luciferase reporter, luminescence, overnight; 360,000 compounds, 1.7% hits;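 active = inhibition of at least 50% at 20 µM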
Mdm2 MdmX PPI = inhibitors of human Mdm2/MdmX interaction; inhibition, % at 8 µM; O15151+Q00987; 330,000 compounds, 3% hits; SaOS-2 split-luciferase Mdm2/MdmX complementation, luminescence;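 active = inhibition of at least 50% at 8 µM in the primary screen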
Target sequence (O15151 whole entry, looked up): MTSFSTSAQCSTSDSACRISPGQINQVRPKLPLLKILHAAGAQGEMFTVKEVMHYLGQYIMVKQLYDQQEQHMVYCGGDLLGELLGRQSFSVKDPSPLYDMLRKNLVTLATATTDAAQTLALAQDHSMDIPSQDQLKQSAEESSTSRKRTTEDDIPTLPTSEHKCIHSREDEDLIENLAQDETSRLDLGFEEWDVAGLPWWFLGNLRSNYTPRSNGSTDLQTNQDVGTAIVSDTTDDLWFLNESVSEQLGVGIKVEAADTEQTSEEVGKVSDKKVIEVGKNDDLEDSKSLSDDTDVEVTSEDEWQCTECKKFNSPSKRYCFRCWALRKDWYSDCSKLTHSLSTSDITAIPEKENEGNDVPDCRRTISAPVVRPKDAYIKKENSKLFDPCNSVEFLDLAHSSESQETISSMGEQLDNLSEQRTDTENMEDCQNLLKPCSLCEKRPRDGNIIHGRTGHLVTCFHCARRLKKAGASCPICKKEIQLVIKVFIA
Target sequence (Q00987 whole entry, looked up): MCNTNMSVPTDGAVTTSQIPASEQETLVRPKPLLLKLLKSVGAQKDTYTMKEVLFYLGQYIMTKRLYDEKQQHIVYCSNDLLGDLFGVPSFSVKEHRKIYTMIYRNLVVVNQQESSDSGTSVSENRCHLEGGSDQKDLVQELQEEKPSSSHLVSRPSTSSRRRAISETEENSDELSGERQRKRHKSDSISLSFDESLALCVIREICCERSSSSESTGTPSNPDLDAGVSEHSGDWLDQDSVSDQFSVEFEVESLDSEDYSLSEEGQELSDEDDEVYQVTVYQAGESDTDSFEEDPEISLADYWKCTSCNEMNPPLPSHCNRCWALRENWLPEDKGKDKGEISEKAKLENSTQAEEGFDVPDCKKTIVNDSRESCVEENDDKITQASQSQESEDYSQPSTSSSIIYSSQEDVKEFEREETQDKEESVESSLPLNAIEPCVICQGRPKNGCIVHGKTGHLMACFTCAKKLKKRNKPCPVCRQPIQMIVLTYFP
CF NFkB inh = inhibitors of cystic fibrosis induced NF-kB. KKLEB NF-kB-GFP reporter, PAF-induced, GFP fluorescence overnight. inhibition, % at 5 µM. 360,000 compounds, 0.86% hits. AID 588850;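 active = at least 50% inhibition at 5 µM, scaled per plate between neutral and stimulator controls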;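 also: PAF is a Pseudomonas aeruginosa culture filtrate used as stimulus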
KKLEB cytotox = reduces viability of KKLEB cystic fibrosis airway cells; 360,000 compounds, 0.36% hits; activity change (cytotoxicity), % at 5 µM; KKLEB CF airway cells viability, ATPlite luminescence, overnight; stronger effect = lower value; cells stimulated with P. aeruginosa culture filtrate;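 active = corrected activity change at or below -50% at 5 µM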
ABHD5 PLIN5 PPI = ABHD5-PLIN5 protein interaction inhibition; Q00G26+Q8WTS1; Split G. princeps luciferase complementation, luminescence, 4 h; inhibition, % at 4 µM; 360,000 compounds, 0.78% hits;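 active = inhibition above the mean inhibition across every tested compound plus 3 SD, cut at about 22% in these data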
Mdm2 MdmX conf-1 = confirmation of human Mdm2/MdmX interaction inhibitors; inhibition, % at 8 µM; shares compounds with Mdm2 MdmX PPI; 10,000 compounds, 55% hits; Mdm2-MdmX binding, luminescent assay; AID 489028; in the data active = inhibition above about 40%
Full FLuc ctr = full-length luciferase inhibition in Mdm2/MdmX counter-screen. shares compounds with Mdm2 MdmX PPI. SaOS-2 full-length luciferase counterscreen, luminescence. inhibition, % at 8 µM. 6,200 compounds, 77% hits. AID 504607;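 active = mean inhibition at 8 µM reaching about 37%, which flags the compound as non-specific, limit read from the data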;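 also: p53-null SaOS-2 cells with luciferase driven by a doxycycline-inducible promoter; compound on cells about two nights before reading with doxycycline added after day one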
Peg3 prom inh-2 = Peg3 promoter inhibition confirmation; AID 602417; shares compounds with Peg3 prom inh-1; inhibition, % at 20 µM; HeLa PEG-Prom luciferase reporter, luminescence, overnight; 1,300 compounds, 84% hits;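 active = at 20 µM dose, 40% or more inhibition averaged across four replicates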
ABHD5-PLIN5 conf = confirmation of human ABHD5-PLIN5 interaction inhibitors | inhibition, % at 4 µM | shares compounds with ABHD5 PLIN5 PPI | 2,200 compounds, 67% hits | biochemical ABHD5-PLIN5 interaction, luminescence; in the data active = inhibition above about 23%
HNF4 counter = active in HNF4 split-luciferase counter-screen for ABHD5-PLIN5 inhibitors | shares compounds with ABHD5 PLIN5 PPI | HNF4 dimerization, luminescence, biochemical | inhibition, % at 4 µM | 2,200 compounds, 77% hits | AID 651674;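 active = mean inhibition across replicate wells exceeding the computed hit threshold, cut at about 13% in these data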;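 also: light from luciferase halves that rejoin when HNF4 fusion proteins dimerize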
Mdm2 MdmX conf-2 = Mdm2/MdmX (human) interaction inhibition, confirmed | shares compounds with HIF-2a inh | SaOS-2 split-luciferase Mdm2/MdmX complementation, luminescence | inhibition, % at 8 µM | 740 compounds, 99% hits | AID 504601;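 active = mean inhibition of the luminescence signal across two replicates at or above 26 percent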
HIF-2a conf = HIF-2a inhibition, single concentration confirmation; shares compounds with HIF-2a inh; 786-0 RCC cells, HIF-2a luciferase reporter luminescence, overnight; inhibition, % at 18.8 µM; 1,800 compounds, 56% hits; AID 651580;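 active = mean inhibition across four replicates of at least 40 percent at the single tested concentration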
HIF-1a counter = inhibits HIF-1a reporter, a counter-screen for HIF-2a inhibitors. shares compounds with HIF-2a inh. MiaPaCa-2 HIF-1a luciferase reporter, desferoxamine, overnight. inhibition, % at 18.8 µM. 1,800 compounds, 72% hits;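 active = mean inhibition of the reporter signal across four replicates at the single tested dose of 50% or more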
Numbers stand for hits; . = inactive; / = no result given.

SMILES	HIF-2a inh	Peg3 prom inh-1	Mdm2 MdmX PPI	CF NFkB inh	KKLEB cytotox	ABHD5 PLIN5 PPI	Mdm2 MdmX conf-1	Full FLuc ctr	Mdm2 MdmX conf-2	others
CN(C)CCCNc1ccc(-c2cc(Nc3cccc(Cl)c3)ncn2)cn1	.	.	.	.	.	.	/	/	/
Cc1nn(Cc2ccccc2)c(C)c1NC(=O)Cn1nc([N+](=O)[O-])c(Cl)c1C	.	.	.	.	.	.	/	/	/
CCCC(=O)NC(c1ccc(OC)cc1)c1ccc2cccnc2c1O (stereo not drawn)	.	55	82	.	.	.	78	50	86	Peg3 prom inh-2=71
COc1ccc(C(NC(=O)C2CCN(Cc3ccc(Oc4ccccc4)cc3)CC2)c2ccccc2C)cn1 (stereo not drawn)	.	.	/	.	.	.	/	/	/
COC(=O)[C@@]1(Sc2ccc(C)cc2)CC(=O)N(C(=O)/C=C/c2ccccc2)[C@@H]1c1ccccc1	.	/	/	/	/	.	/	/	/
Cc1cc(C(=O)COC(=O)c2ccccc2O)c(C)n1Cc1cccs1	90	91	97	.	.	.	94	.	/	Peg3 prom inh-2=87;HIF-2a conf=96;HIF-1a counter=97
Cc1cc(C(=O)COC(=O)c2ccccc2Br)c(C)n1CC1CCCO1 (stereo not drawn)	55	54	91	.	.	.	93	39	/	Peg3 prom inh-2=78;HIF-2a conf=68;HIF-1a counter=90
CC(=O)Nc1ccc(SCC(=O)c2cc(C)n(Cc3cccs3)c2C)cc1	71	.	74	.	-56	.	.	/	/	HIF-2a conf=82;HIF-1a counter=89
COCCn1c(C)cc(C(=O)COC(=O)c2ccccc2Br)c1C	48	78	80	.	.	.	93	74	/	Peg3 prom inh-2=69;HIF-2a conf=42;HIF-1a counter=76
CCOC(=O)N1CCN(Cc2nc(N)nc(Nc3ccc(C)cc3C)n2)CC1	.	.	.	.	.	.	/	/	/
COc1ccccc1-c1cc(C(F)(F)F)nc(S(=O)(=O)CCCC(=O)N2CCOCC2)n1	83	103	97	90	-79	.	98	.	/	HIF-2a conf=48;HIF-1a counter=104
Cc1ccc(NC(=O)CN2CCN(S(=O)(=O)c3ccc(F)cc3)CC2)cc1C	.	.	.	.	.	.	/	/	/
COc1ccc(CNc2nc3ccccc3n2CCN2CCCCC2)cc1	.	.	.	.	.	.	/	/	/
CCCCCCCCCCCCCCCC[N+](C)(C)CC	59	102	92	83	.	.	81	.	/	HIF-2a conf=46;HIF-1a counter=98
CCOC(=O)C1(C)CCN1C(=O)c1cc(C)oc1C (stereo not drawn)	.	.	/	.	.	.	/	/	/
CCCCC(=O)NC(c1ccccc1)c1ccc2cccnc2c1O (stereo not drawn)	.	55	72	.	.	.	88	50	87	Peg3 prom inh-2=88
O=C(Nc1ccc(Br)cc1)c1cccc(-n2cnnn2)c1	.	.	.	.	.	.	/	/	/
Nc1cccc(CP(=O)(c2ccccc2)c2ccccc2)c1	.	.	.	.	.	.	/	/	/

Screening results from PubChem.
